Data taken from PubChem BioAssay AID1259343 (VanderVen Lab, College of Veterinary Medicine, Cornell …, 2017).
Hit rate of the full screen: of about 6,200 compounds, about 2,900 (47%) were called active. The set was probably picked from earlier hits. This is one part of the list. Values without a mark were called inactive. Cut-off read from the data, not from the text of the source: active = inhibition above about 50%; inactive = the rest.

Test: Mycobacterium tuberculosis growth inhibition, primary screen (AID 1259343)
Conditions: inhibition: at 10 µM, active compounds read high; outcome: 10 uM

| SMILES | inhibition |
| --- | --- |
| COC(=O)c1cnc(NC(=O)c2cc(F)cc(Br)c2)s1 | 19.9% |
| Cc1cccc(OCCC(=O)Nc2ccc3c(c2)oc(=O)n3C)c1C | 15.8% |
| O=C(Nc1ccc(Oc2cccnc2)cc1)C1CCN(Cc2nccs2)CC1 | 88.5% (active) |
| CCOc1ccccc1CSc1nc2ccsc2c(=O)n1C | 102% (active) |
| c1nc(NC23CC4CC(CC(C4)C2)C3)c2ccsc2n1 | -13.2% |
| C=C(C#N)C(O)c1ccc(-c2ccccc2)cc1 (stereo not drawn) | 27.8% |
| Cc1ccc(OCc2cc(C(=O)N(C)CCc3ccccc3)no2)cc1C | 93.7% (active) |
| CCOc1ccc(Cl)cc1CNc1nnnn1C | -8.06% |
| COc1cccc2c1CCCC2CCCN1CCN(C2CCCCC2)CC1 (stereo not drawn) | 98.3% (active) |
| Cc1cccc(C)c1OCc1cc(C(=O)N2CCCC(c3ccccc3)C2)no1 (stereo not drawn) | 47.2% |
| CCC(C)NC(=O)Cc1csc(SCc2ccc(C)cc2)n1 (stereo not drawn) | -14.8% |
| CC(NC(=O)c1ccc(Cl)c([N+](=O)[O-])c1)c1ccccc1 (stereo not drawn) | 100% (active) |
| O=C(Cc1cc(-c2ccc3c(c2)OCO3)on1)NCCC1=CCCCC1 | 41% |
| Cn1c(=S)[nH]c2c(-c3ccccc3)csc2c1=O | 20.9% |
| O=C(Nc1ccccc1)C1CSCN1S(=O)(=O)c1ccc(Cl)cc1C(F)(F)F (stereo not drawn) | -4.72% |
| O=S(=O)(Nc1ccc2c(c1)OC1(CCCC1)O2)c1cccs1 | 27% |
| S=C(NCc1ccco1)N1CCC2CCCCC2C1 (stereo not drawn) | 86.6% (active) |
| O=P(NCc1ccccc1)(Oc1ccccc1)Oc1ccccc1 | 81.5% (active) |
| CN(Cc1cccnc1)c1ccc2c(-c3ccccc3F)noc2n1 | 90.6% (active) |
| COc1ccc(-c2cnc(CN(C)c3ccccc3F)o2)cc1 | 83.9% (active) |
| O=C(Nc1ccc(Oc2ccccc2F)cc1)C1CCN(C(=O)C2=CCCC2)CC1 | 90.8% (active) |
| Cc1ccccc1C(=O)Nc1cc(-c2ccco2)nn1-c1nc(C)c(C)c(=O)[nH]1 | -10.1% |
| Brc1cc2c(cc1CSc1nnc(-c3ccccc3)o1)OCO2 | -11.5% |
| Oc1c(-c2ccccn2)sc2ccccc12 | 90.9% (active) |
| CC1Cc2ccccc2N1C(=O)C1CCN(c2ccc(C#N)cn2)CC1 (stereo not drawn) | -4.71% |
| C=CCn1c(SC(C)c2nc3sc(C)c(C)c3c(=O)[nH]2)nnc1C1CCCCC1 (stereo not drawn) | 0.9% |

| SMILES | inhibition |
| --- | --- |
| O=[N+]([O-])c1ccc(N2CCCCC2)cc1 | 48.6% |
| CCCCc1ccc(NC2=NC(C)(C)CS2)cc1 | 89.8% (active) |
| COC(=O)c1cccc(S(=O)(=O)N(C)Cc2ccc(C)cc2C)c1 | 82.9% (active) |
| CCc1cc(=O)[nH]c(-n2nc(C)cc2NC(=O)c2cccc(C)c2)n1 | 101% (active) |
| COc1cccc(C=CC(=O)c2ccc(Cl)c(Cl)c2)c1OC | 44.5% |
| CC1CCc2nc(NC(=O)Cc3c(F)cccc3Cl)sc2C1 (stereo not drawn) | 59.4% (active) |
| Fc1ccccc1Cc1noc(CN2CCCN(Cc3ccccc3F)CC2)n1 | 34% |
| CCCc1cc(=O)[nH]c(-n2nc(C)cc2NC(C)=O)n1 | 99.8% (active) |
| COC(=O)c1cc2cc(Br)ccc2oc1=O | -45.4% |
| CCN(CC)CCNC(=O)c1cc(NC(=O)Nc2cccc(Br)c2)ccc1N1CCCCC1 | 39.5% |
| C=CCSc1nnc(COc2ccccc2)o1 | 95.2% (active) |
| COCCCN=C1NN=C(c2cc(C)n(Cc3ccco3)c2C)CS1 | 63.8% (active) |
| COc1ccc(CC(=O)Nc2cc(C)nn2-c2nc(C)c(C)c(=O)[nH]2)cc1 | -19.9% |
| Clc1cccc(Cl)c1OCCOc1cccc2cccnc12 | 94.7% (active) |
| CCc1ccccc1Oc1nc(NC(C)C)nc2ccsc12 | 31.8% |
| COC(=O)C1CCN(C(=O)COc2ccc(OCc3ccccc3)cc2)CC1 | 81.6% (active) |
| c1ccc(-c2noc(CCCc3c[nH]c4ccccc34)n2)cc1 | 71.6% (active) |
| CN(CC(F)(F)C(F)F)S(=O)c1ccc2ccccc2c1 (stereo not drawn) | 49% |
| CC1CC(=O)NN1CC(=O)N1c2ccccc2OCC1c1ccccc1 (stereo not drawn) | 26.4% |
| COc1cccc(-c2nc3ccc(-c4cccc(Cl)c4)cn3c2CN2CCNCC2)c1 | 23.2% |
| Cc1cccc(C2Oc3ccccc3C3CC(c4ccc5c(c4)OCCO5)=NN32)c1 (stereo not drawn) | -14.9% |
| COc1cccc(-c2coc3c(C)c4oc(=O)c(CCC(=O)O)c(C)c4cc23)c1 | 47% |
| O=C(CSC(F)(F)F)NCC1CCC1 | -78.2% |
| N=C1SCC(=O)N1c1ncc(Cc2ccccc2)s1 | 102% (active) |
| Cc1cc(C)n(C(C)CNS(=O)(=O)c2ccc(C)c(C)c2)n1 (stereo not drawn) | -27.8% |
| CCc1ccc(N2C(=O)C3N=NN(Cc4ccccc4)C3C2=O)cc1 (stereo not drawn) | 93.5% (active) |

| SMILES | inhibition |
| --- | --- |
| FC(F)Sc1ccc(NC(=S)NN2CCCCC2)cc1 | 28.6% |
| Cc1ccc(Cl)cc1N1CCN(C(=O)Nc2nncs2)CC1 | 2.42% |
| CC(C)OC(=O)c1ccc(COc2ccc(C(C)(C)C)cc2)o1 | 75.8% (active) |
| O=C(Cc1cc(-c2cc3ccccc3o2)on1)Nc1ccon1 | 18.9% |
| COc1ccc(Nc2cccc3nonc23)cc1 | 60.3% (active) |
| O=[N+]([O-])c1cc(S(=O)(=O)Nc2cc(Cl)ccc2F)ccc1F | 47.3% |
| NCCOc1ccc(C23CC4CC(CC(C4)C2)C3)cc1 | -5.79% |
| O=C(NCCc1cccc(C(F)(F)F)c1)c1ccc(CSc2ncn[nH]2)o1 | 36.7% |
| O=C(NCC1Cc2ccccc2O1)c1ccc(Cl)s1 (stereo not drawn) | 53.1% (active) |
| O=C(OC1CCCC1)c1ccc(NC(=O)C2COCCO2)cc1 (stereo not drawn) | 84.8% (active) |
| CC(C)(C)C(=O)NC(=S)NC1=CC2N=C(c3ccncc3)OC2C=C1 (stereo not drawn) | 54.2% (active) |
| NNc1ccc2c(Cl)cc(Cl)c(O)c2n1 | 99.5% (active) |
| CC(C)n1nccc1-c1nnc(NC(=O)c2ccccc2)o1 | 100% (active) |
| CN(C)C=NC1=NN(c2ccccc2)CC1 | -0.55% |
| Fc1cccc(F)c1-c1nc(CSc2nccc(C(F)(F)F)n2)cs1 | 51.8% (active) |
| O=c1[nH]c(CN2CCN(c3ccccc3F)CC2)nc2ccsc12 | 13.7% |
| O=S(=O)(Oc1ccc2ccccc2c1Cl)N1CCCCC1 | 0.9% |
| Cc1cccc(-c2ncc(CNCCCc3ccccc3)cn2)c1 | 24.1% |
| CC(C)C1=NOC(c2nc(C(C)c3ccccc3)no2)C1 (stereo not drawn) | 30.4% |
| CC(OC(=O)c1ccc(OCC2CCCO2)cc1)C(=O)Nc1nc(-c2ccc(F)c(F)c2)cs1 (stereo not drawn) | 100% (active) |
| Cc1c(NC(=S)NC(=O)c2ccc(Br)o2)c(=O)n(-c2ccccc2)n1C | -13.3% |
| O=C(Nc1ccc(Oc2ccccc2F)cc1)C1CCN(CCCn2cccn2)CC1 | 86.6% (active) |
| Clc1ccc2c(Oc3cccc(Br)c3)ccnc2c1 | 0.33% |
| CCc1cc(=O)[nH]c(-n2nc(C)cc2NC(=O)c2cccc(OC)c2OC)n1 | 102% (active) |
| Oc1cc(CCC2CCCCN2)cc(-c2ccncc2)c1 (stereo not drawn) | 45.4% |
| O=c1[nH]c2c(Cl)c(Cl)c(Cl)cc2o1 | 31.7% |

| SMILES | inhibition |
| --- | --- |
| CC1CC1C(=O)Nc1ccc(-n2nccc2C(F)(F)F)cc1 (stereo not drawn) | 40% |
| Cc1cccc(Cn2nc(-c3ccc(Br)cc3)ccc2=O)c1 | 24.7% |
| Nc1ccc2scnc2c1 | 94.5% (active) |
| CCOc1ccc(OCCCOc2ccccc2OC)cc1 | 9.51% |
| COc1ccc(OCCCCOc2ccc(Br)cc2)cc1 | 81.2% (active) |
| CCCn1cc(SCC(=O)N2CCc3ccccc32)c2ccccc21 | 16.9% |
| O=C(CCl)Nc1nc(-c2ccccc2Cl)cs1 | 97.7% (active) |
| O=C(NCC12CC3CC(CC(C3)C1)C2)c1ccccc1 | 25.9% |
| CN(CC1Cc2ccccc2O1)C(=O)Nc1nc(-c2ccccc2)ns1 (stereo not drawn) | 4.41% |
| COc1cccc(-n2nnc3c(SCc4cccnc4)ncnc32)c1 | 74.8% (active) |
| O=C(Nc1ccc(N2CCCCC2)cc1)c1ccc(Cl)s1 | 94% (active) |
| O=C1OC(c2ccccc2)OC(=O)C1=Cc1ccc(OCc2ccc3c(c2)OCO3)cc1 (stereo not drawn) | 84.2% (active) |
| Cc1cnc(C(=O)NCCc2ccccc2C)cn1 | 94.4% (active) |
| CCNC(=S)NN=Cc1ccco1 | 1.13% |
| CC(C)Oc1ncccc1CNC(=O)N1CCc2ccccc21 | 28.7% |
| O=C(Nc1ccc(Oc2ccccc2F)cc1)C1CCN(C(=O)c2ccncc2)CC1 | 90.8% (active) |
| C=C(C)CNC(=S)NN=C(C)c1ccc(Cl)s1 | 102% (active) |
| CC(C)(C)c1ccc(OCCCC(=O)NCc2cn[nH]c2)cc1 | 88% (active) |
| COc1ccc(Cl)cc1C(=O)Nc1cc(C)nn1-c1nc(C)c(C)c(=O)[nH]1 | 100% (active) |
| Oc1c(Br)cc(C=NNc2ccccn2)cc1Br | 97.7% (active) |
| Cc1cc(OCC2CN(C(=O)Cc3ccc4c(c3)OCO4)CCO2)ccc1Cl (stereo not drawn) | 65.7% (active) |
| N#Cc1cccc(C(=O)NCc2cccnc2OC2CCCC2)c1 | -4.09% |
| N#CC(=Cc1ccncc1)c1nnc2n1CCCCC2 | -11% |
| COc1ccc2c([N+](=O)[O-])c(-n3nnc4ccccc43)[nH]c2c1 | -24.2% |
| Cc1ccc(C(=O)N2CCCN(C(=O)OC(C)(C)C)CC2)cc1S(C)(=O)=O | 74.7% (active) |
